High-throughput results from PubChem BioAssay.
Sampled rows, rich in hits. Any-hit rate of the full collection: about 12%.
L major viab = reduces viability of Leishmania major promastigotes; resazurin fluorescence viability; inhibition, % at 10 µM; actives 9% (n = 200,000); AID 1063; in the data active means inhibition above about 50%;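 further: promastigotes grown with compound for 44 hours at 28 °C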
Arbovirus anti = antivirals against arbovirus infection; arbovirus infection cell-based antiviral screen; AID 1251; inhibition, % at 10 µM; actives 0.37% (n = 200,000); in the data active means inhibition above about 30%
WT yeast gro inh = growth inhibition of WT yeast, mitochondrial fusion screen; mitochondrial fusion phenotypic screen, WT strain; inhibition, % at 10 µM; actives 2.1% (n = 190,000); AID 1362; in the data active means inhibition above about 58%; tested in S. cerevisiae
CHOP inhibitor = CHOP inhibition in unfolded protein response | actives 3.8% (n = 220,000) | CHO-K1 CHOP-promoter luciferase, tunicamycin-induced, 15-18 h | inhibition, % at 10 µM | AID 2732;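 active means compounds that reduced the stress-induced luciferase reporter signal by more than about 70% of percent inhibition, limit read from the data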
Hits are given with their value; n = inactive; x = not tested or not shown.

SMILES	L major viab	Arbovirus anti	WT yeast gro inh	CHOP inhibitor
O=C(COc1cc(Cl)c(Cl)cc1Cl)NC(=O)Nc1ccc2c(c1)OCCO2	63	n	n	n
O=[N+]([O-])c1ccccc1/C=C/C=N/n1c(-c2ccc(Cl)cc2)n[nH]c1=S	n	n	n	82
CC(C)N1CCc2c(sc(NC(=O)c3cc(-c4cccs4)nc4ccccc34)c2C(N)=O)C1	92	n	n	n
Cn1c(Sc2ccc([N+](=O)[O-])cc2C(F)(F)F)nnc1-c1ccccc1	62	n	n	n
O=C(c1ccc(Br)cc1)c1sc(N2CCOCC2)nc1-c1ccccc1	n	n	n	n
Cc1cc(C)c(Cc2c(C)nc3c(C(=O)NCc4ccco4)cnn3c2C)c(C)c1	n	n	63	n
COc1ccc(COc2cc(-c3cccc(OC)c3)nc3ccc(NC(=O)c4ccc(N(C)C)cc4)cc23)cc1	84	n	n	n
COc1ccc(NCC(=O)N/N=C(\C)c2cc3ccccc3o2)cc1	n	n	n	n
COc1cc([N+](=O)[O-])cc(CN2CCCCC2)c1O	n	n	n	n
CCCCC(CC)CNC(=O)Cn1c(=S)[nH]c2ncccc2c1=O (stereo not drawn)	n	n	n	n
CCN(CC)C(=O)c1sc(NC(=O)C(C)C)c(C#N)c1C	n	n	n	n
CC(/C=C/C=C/c1ccccc1)=N/NC(=O)C(O)c1ccccc1 (stereo not drawn)	x	x	x	n
CCOC(=O)/C(N=Nc1ccc(Cl)cc1)=C(/O)c1ccc([N+](=O)[O-])cc1	n	n	x	86
COc1ccc(NC(=O)Nc2ccc(Cc3ccncc3)cc2)cc1OC	96.5	n	n	n
CCOc1cc(/C=C2\SC(=S)N(N3CCOCC3)C2=O)ccc1O	x	x	x	n
CCN(CC(=O)Nc1ccc2c(c1)OCCO2)c1nc(-c2cccnc2)nc2ccccc12	53	n	n	n
O=c1[nH]c(N/N=C\c2ccc3c(c2)OCO3)nc2ccccc12	51	n	n	n
CC(C)NC(=S)N1CCN(S(=O)(=O)c2cccc(C(F)(F)F)c2)CC1	95	n	n	n
CCCN1C(=O)/C(=C/c2c(NCCCOCC)nc3c(C)cccn3c2=O)SC1=S	n	n	n	76
Cc1ccc(N(CC(=O)NN=C2CCN(C)CC2)S(=O)(=O)c2ccccc2)c(C)c1	60	n	n	n
O=C(NCc1ccco1)c1ccc(-c2cccc(Cl)c2)o1	n	n	n	n
CC1CCN(c2nc(/C=C/c3ccccc3)nc3ccccc23)CC1	63	n	n	n
Cc1ccc(NC(=O)Nc2nc(-c3ccc(C)s3)cs2)cc1	n	n	n	86
CCOC(=O)c1c(C)n(C)c2ccc(OC(=O)c3ccoc3)cc12	n	n	n	n
O=C(N[C@H](C(=O)O)c1ccccc1)C1CCC(Cn2cnc3ccccc3c2=O)CC1 (stereo partly drawn)	x	x	x	n
SMILES	L major viab	Arbovirus anti	WT yeast gro inh	CHOP inhibitor
CC(=O)CCS(=O)(=O)c1ccc(Oc2ccc(S(=O)(=O)CCC(C)=O)cc2)cc1	54	n	n	n
O=C(CSc1nnnn1C1CCCCC1)NCc1cccs1	n	n	n	n
CCOc1ccc(N2C(=O)CC(SC(=NC)Nc3cccc(F)c3)C2=O)cc1 (stereo not drawn)	n	n	n	n
CC(C)CNC(=S)NC(=O)c1ccc(Cl)cc1Cl	n	n	n	n
COc1ccc(-c2noc(CN(C(=O)c3c(-c4ccccc4Cl)noc3C)C(C)C)n2)cc1	n	n	n	72
CCOC(=O)CN1C(=O)S/C(=C/c2ccc(O)c([N+](=O)[O-])c2)C1=O	51.8	n	n	n
Cc1[nH]nc2c1C(c1ccc(-c3ccc(Cl)cc3)o1)C(C#N)=C(N)O2 (stereo not drawn)	100	n	n	n
CCCCOc1ccc(CSC(CC(=O)O)C(=O)O)cc1 (stereo not drawn)	n	n	n	n
O=C(NCC1CCCO1)C(c1ccc(N2CCOCC2)cc1)N(C(=O)Cn1nnc2ccccc21)c1ccccc1F (stereo not drawn)	n	n	n	n
COc1ccc(C(=O)N2CCC(=O)N(C(CO)Cc3ccccc3)CC2)cc1 (stereo not drawn)	n	n	n	n
COc1ccccc1C1c2c(C)nn(-c3ccccc3)c2NC(=O)C1NC(=O)c1ccccc1 (stereo not drawn)	75.5	n	n	n
CO/N=C/c1cccn1-c1nccc(OC)c1C#N	n	n	n	n
CCC(C)[C@H](NC(=O)NCc1ccc(S(N)(=O)=O)cc1)C(=O)O (stereo partly drawn)	x	x	x	n
Oc1ccc(Cl)cc1C1=NNC(c2ccc(Cl)cc2)C1 (stereo not drawn)	n	n	n	78.3
CC(=O)Oc1cccc(/C=C2\C=C(c3ccc(C)cc3)OC2=O)c1	n	n	n	n
COc1ccc(CCNC(=O)c2cccnc2)cc1OC	n	n	n	n
Nc1nc(-c2ccc(Cl)cc2)nc(-c2ccc(Cl)cc2)n1	x	x	x	n
c1ccc(-c2nc(NCC3CCCO3)c3oc4ccccc4c3n2)cc1 (stereo not drawn)	55	n	n	n
COc1ccccc1N1CCN(C2CCN(S(=O)(=O)c3ccc4ccccc4c3)CC2)CC1	55	n	n	n
Cc1cccc(N=C2NC(=O)c3cc([N+](=O)[O-])ccc32)c1	n	n	n	n
Cc1ccc(-c2noc(COc3ccccc3C)n2)cc1	n	n	n	90
Cc1ccc(Nc2nc(N3CCN(C)CC3)nc(N)c2[N+](=O)[O-])cc1C	97.3	n	82.7	n
NC(CSCc1cccc(Br)c1)C(=O)O (stereo not drawn)	n	n	n	n
COCCSc1nnc(NC(=O)C2CCCCC2)s1	n	32	n	n
CN1CCN(C(=S)Nc2ccc(Cl)cc2Cl)CC1	n	n	x	n
SMILES	L major viab	Arbovirus anti	WT yeast gro inh	CHOP inhibitor
O=C(Nc1cccc(C(F)(F)F)c1)C(Sc1n[nH]c(=O)[nH]c1=O)c1ccccc1 (stereo not drawn)	x	x	x	n
O=C(CC1Nc2ccccc2NC1=O)Nc1cc(Cl)cc(Cl)c1 (stereo not drawn)	51	n	n	n
CCOC(=O)c1sc(NC(=O)CCCn2nc([N+](=O)[O-])cc2C)c(C(=O)OCC)c1C	n	n	n	n
CNS(=O)(=O)c1cccc(C(=O)OCc2cc(Cl)cc3c2OCOC3)c1	n	n	n	75
CCCCc1ccc(-n2nnnc2SCC(=O)Nc2cc(OC)c([N+](=O)[O-])cc2C)cc1	n	n	n	n
Cc1ccc(NS(=O)(=O)c2ccc3[nH]c(=O)[nH]c3c2)c(C)c1	n	n	n	n
O=S(=O)(c1cccs1)N1CCN(S(=O)(=O)c2cccs2)CC1	n	n	n	n
O=C(NCCCn1ccnc1)C(Cc1ccccc1)N1C(=O)c2ccccc2C1=O (stereo not drawn)	n	n	58	n
CCO[C@@H]1OC(C(=O)N2CCOCC2)=C[C@H](c2coc3ccccc3c2=O)[C@H]1CCCO	n	n	n	n
COC(=O)[C@@H]1CC[C@H](C)[C@@H](c2ccc(C)cc2)N1C(=O)c1ccc(/C=N/OC[C@@H](O)[C@H]2O[C@@H]3OC(C)(C)O[C@@H]3[C@H]2O)cc1	n	n	n	n
COc1cccc(-c2cnc(NCc3cc(Cl)ccc3O)n2C)c1	63	n	n	n
Cc1cc(C(=O)Nc2sc(C)c(C)c2C#N)c(C)o1	n	n	n	75
Cc1ccc(CSc2nc3c(c(=O)[nH]c(=O)n3C)n2CCC(C)C)cc1	n	n	n	106
CCO[C@H]1OC(C(=O)N2CCN(C)CC2)=C[C@@H](C)[C@@H]1CCCO	n	n	n	n
CC(=O)CC1=NC(C)(C)Cc2ccccc21	n	n	n	n
Cc1ccc(C(C(=O)NC2CCCCC2)N(Cc2ccco2)C(=O)Cn2cnc3ccccc32)cc1 (stereo not drawn)	60.4	n	n	n
COc1cnc(-c2ccccn2)nc1Oc1ccc(Cl)c2ccccc12	100	n	n	81
OCCCNC(=S)Nc1ccc(Oc2ccccc2)cc1	n	n	n	n
NC/C=C\C(=O)O	x	x	x	n
CCOC(=O)CSc1c(-c2ccc(Cl)cc2)[nH]c2ccccc12	n	n	n	88
